Measured values published in PubChem BioAssay (NCI).
About 79,000 compounds went through this panel and 15% of them were active in at least one assay; those are over-represented in the sample as a whole. The source made the active and inactive calls. Rule as the data show it: active = growth inhibition above about 70%; inactive = the rest.

Key:
[1] = NCI Yeast Anticancer Drug Screen. Data for the rad50 strain (AID 155);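 also: 0% = growth of vehicle-only cultures of the same strain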; settings: S. cerevisiae rad50 strain growth inhibition; at 50.0 µM; hits give high values
Summary of the method: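 Inhibition values express reduced yeast growth in compound-treated cultures relative to vehicle-treated controls.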

[2] = NCI Yeast Anticancer Drug Screen. Data for the mec2-1 strain (AID 157); settings: S. cerevisiae mec2-1 strain, at 50.0 µM, hits give high values
Summary of the method: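 mec2-1 yeast strain, carrying an alteration in DNA damage repair or cell cycle control, was exposed to compounds; growth inhibition was measured relative to vehicle-treated controls.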

[3] = NCI Yeast Anticancer Drug Screen. Data for the sgs1 mgt1 strain (AID 161);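 also: 0% = growth of cultures given vehicle only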; settings: S. cerevisiae sgs1 mgt1 strain, at 50.0 µM, hits give high values
Summary of the method: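 Yeast cells carrying a defined DNA-repair defect were exposed to test compounds. Growth inhibition was measured relative to vehicle-treated controls.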

[4] = NCI Yeast Anticancer Drug Screen. Data for the cln2 rad14 strain (AID 165);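 also: 0% = growth equal to vehicle treated cultures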; settings: S. cerevisiae cln2 rad14 strain, at 50.0 µM, hits give high values
Summary of the method: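 Yeast carrying cln2 and rad14 alterations (cell cycle control and DNA damage repair) were exposed to compounds. Growth inhibition was measured against vehicle-treated controls.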

[5] = NCI Yeast Anticancer Drug Screen. Data for the bub3 strain (AID 167); settings: S. cerevisiae bub3 mutant strain, at 50.0 µM, hits give high values
Summary of the method: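 Steps: expose the mutant yeast strain to compound; grow alongside vehicle-treated cultures; measure growth; express inhibition against the vehicle cultures.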

[6] = NCI Yeast Anticancer Drug Screen. Data for the mlh1 rad18 strain (AID 175); settings: S. cerevisiae mlh1 rad18 strain growth inhibition; at 50.0 µM; hits give high values
Summary of the method: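 Growth inhibition of the yeast strain was measured after compound exposure and expressed relative to vehicle-treated controls. The strain carries defined defects in DNA damage repair.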

Measured: growth inhibition

SCc1ccc(CS)s1
inactive: [1] 4.65% | [2] -1.75% | [3] -1.65% | [4] 17.8% | [5] 23.2% | [6] -4.3%

CCOC(=O)C(=CNC(=S)Nc1ccc(Cl)c(Cl)c1)C(=O)OCC
inactive: [1] 53.5% | [2] 39.5% | [3] 59.7% | [4] 45.6% | [5] 39% | [6] 67.5%

C[n+]1c(/C=C/C=C/c2ccccc2)oc2ccccc21
inactive: [1] -38.3% | [2] -2.25% | [3] -22.6% | [4] -11.2% | [5] 5.8% | [6] 9.7%

CC1(C)OCC2OC=CC(=O)C2O1 (stereo not drawn)
inactive: [1] -8.65% | [2] -2.65% | [3] -0.4% | [4] 5.15% | [5] -14.1% | [6] -68.5%

C1CC2CC1CC2C1CO1 (stereo not drawn)
inactive: [1] 3.45% | [2] -6.15% | [3] 4.85% | [4] 0.75% | [5] 0.5% | [6] 4.7%

CC(C)C(C(=O)O)N1C(=O)c2ccccc2C1=O (stereo not drawn)
inactive: [1] -16.2% | [2] -1.5% | [3] -12.2% | [4] -31.6% | [5] -16.1% | [6] -4.15%

CC(=O)Nc1cccc2c(OC(C)=O)cccc12
inactive: [1] 15.1% | [2] -20.9% | [3] -19.7% | [4] -50% | [5] 7.6% | [6] -4.1%

O=c1[nH]c(Br)nc2c(Br)c[nH]c12
inactive: [1] -17.1% | [2] -0.15% | [3] -18.4% | [4] -12.8% | [5] -22.2% | [6] -18.9%

CCn1c2ccccc2c2ccc(N=Nc3ccccc3)cc21
inactive: [1] 36.8% | [2] 12.6% | [3] 19.2% | [4] -1.75% | [5] 22.8% | [6] 17.8%

CC(C)Cc1ccc(C(C)CC2=CCC(CN(C)C)C2=O)cc1 (stereo not drawn)
active: [1] 79.2% | [2] 91.5% | [3] 90.2% | [4] 84.4% | [5] 88.7% | [6] 89.3%

N=C(N)SCc1ccc(Cl)cc1Cl (tested in a mixture with another compound)
inactive: [1] 34.1% | [2] 12.3% | [3] 6.35% | [4] 3.05% | [5] 7.9% | [6] 26.4%

COc1ccc(Nc2nc3c([nH]2)c(=O)n(C)c(=O)n3C)cc1
inactive: [1] -15.6% | [2] 5.1% | [3] -11.3% | [4] 6.9% | [5] -1.3% | [6] 13.3%

CNc1nc(C(F)(F)F)nc2[nH]ncc12
inactive: [1] 5.15% | [2] 17.9% | [3] -7.65% | [4] -16.9% | [5] -20.6% | [6] -20.9%

CN(C)S(=O)(=O)C(CO)c1ccccc1 (stereo not drawn)
inactive: [1] 5.75% | [2] 12.9% | [3] 6.8% | [4] 3.15% | [5] -5.4% | [6] 10.5%

COc1cc(C(=O)NC(=S)NC2CCCCCCCCCCC2)cc(OC)c1OC
inactive: [1] 8.1% | [2] -15.3% | [3] 7.25% | [4] 1.65% | [5] 6.05% | [6] 4.6%

CCCCCCC(=O)/C=C/c1ccccc1OC
inactive: [1] 9.15% | [2] -12.2% | [3] -3.55% | [4] -20.4% | [5] 2.3% | [6] -14.1%

O=C(Nc1ccccc1)OC1C(OC(=O)c2ccccc2)OC(COC(=O)c2ccccc2)C1OC(=O)c1ccccc1 (stereo not drawn)
inactive: [1] -0.5% | [2] 0.75% | [3] 0.25% | [4] -0.85% | [5] -9.1% | [6] -10.5%

O=C(CCCl)OC1CCCC1
inactive: [1] 1.5% | [2] -9.8% | [3] -3.6% | [4] -30.4% | [5] -5.65% | [6] 9%

CCCC(C)C(=O)OCCCc1ccccc1 (stereo not drawn)
inactive: [1] 7.55% | [2] -5.2% | [3] 2.9% | [4] -20.1% | [5] 18.8% | [6] 3.8%

CCOc1cc(/C=N\NC(=S)N/N=C/c2ccc(O)c(OCC)c2)ccc1O
inactive: [1] -15.2% | [2] -0.75% | [3] -4.35% | [4] 1.55% | [5] -6.65% | [6] 29.9%

O=C(/C=C(\Br)c1ccccc1)c1ccccc1
active: [1] 99.3% | [2] 99.5% | [3] 99.8% | [4] 99.2% | [5] 98.9% | [6] 99.3%

O=c1ccc2c(O)cc(O)cc2o1
inactive: [1] -8.9% | [2] -5.9% | [3] -13.7% | [4] 5.05% | [5] 8.35% | [6] -8.5%

NNc1nnnc2ccccc12
inactive: [1] 14.2% | [2] 1.1% | [3] -0.8% | [4] -38.2% | [5] -31.1% | [6] 22.2%

Cn1c(=O)c2[nH]c(SCCN3CCOCC3)nc2n(C)c1=S
inactive: [1] -23.4% | [2] -47.2% | [3] -25.6% | [4] 14.2% | [5] -66.2% | [6] -4.95%

O=C1CC(NC(=O)C(F)(F)F)c2c(Br)sc(N3CCNCC3)c21 (stereo not drawn)
inactive: [1] 6.05% | [2] 12.1% | [3] -25.2% | [4] -2.2% | [5] -2.65% | [6] -30.4%

CC(=O)N/C(=C\c1ccc(Cc2nc3c([nH]2)C(=O)c2ccccc2C3=O)cc1)c1nc2c([nH]1)C(=O)c1ccccc1C2=O
inactive: [1] -7.5% | [2] 12.4% | [3] 11.1% | [4] 23.7% | [5] 15.2% | [6] 33.1%

CC(=O)c1ccccc1NC(=O)C(=O)C(C(=O)c1ccc2ccccc2c1)C1OC(=O)c2ccccc21 (stereo not drawn)
inactive: [1] -3.15% | [2] 3.45% | [3] 11.4% | [4] -44.2% | [5] 4.85% | [6] 8.25%

Cn1cnc2cc([N+](=O)[O-])ccc21
inactive: [1] -9.6% | [2] -7.95% | [3] -32.2% | [4] -24.6% | [5] -9.6% | [6] 8.8%

O=C1CN(CCN2CCCCC2)CC(=O)N2CCCCN12
inactive: [1] -32% | [2] -7.15% | [3] -8.65% | [4] 9.2% | [5] -5.75% | [6] -10.8%

O=S(=O)(Oc1cccc2ccccc12)c1ccccc1
inactive: [1] -2.7% | [2] -2.5% | [3] -5.05% | [4] -5.45% | [5] 0.95% | [6] 8.4%

Cc1ccc(C(O)/C(=N/N)c2nc3ccc([N+](=O)[O-])cc3[nH]c2=O)cc1 (stereo not drawn)
inactive: [1] 6.45% | [2] -20.1% | [3] -28.8% | [4] -13.2% | [5] -9.4% | [6] -12.1%

Cc1ccc(S(=O)(=O)/C(C#N)=C/NC(=S)Nc2ccc(S(N)(=O)=O)cc2)cc1
inactive: [1] 12.5% | [2] -21.2% | [3] -4.1% | [4] -6.85% | [5] -10.7% | [6] -10.9%

OC(CNc1ccc(Cl)cc1)CN1CCOCC1 (stereo not drawn)
active: [1] 77.7%
inactive: [2] 15.2% | [3] 14.9% | [4] -1.05% | [5] -3.7% | [6] 42%

COC(=O)C(Cc1nc2ccccc2[nH]c1=O)C(=O)C(=O)Nc1ccc(OC)cc1[N+](=O)[O-] (stereo not drawn)
inactive: [1] -14.4% | [2] -9.5% | [3] 14.3% | [4] -77.2% | [5] -1.4% | [6] 5.5%

COc1cc(C(c2cc3c(cc2O)OCO3)N2CCCC2)cc(OC)c1OC (stereo not drawn)
inactive: [1] -13.2% | [2] 17.9% | [3] -13.9% | [4] 13% | [5] -5.3% | [6] -7.85%

CCOC(=O)c1c(/N=C/c2ccc3c(c2)OCO3)sc2c1CCCC2
inactive: [1] 7.7% | [2] -23.3% | [3] 17.8% | [4] 11.8% | [5] 11.3% | [6] 3.2%

c1cc2c3c(c1)ccc1ccc4cccc(c4c13)O2
inactive: [1] -26.4% | [2] -2.4% | [3] -24.2% | [4] -0.7% | [5] -3.45% | [6] -47.9%

COc1ccc(C2COc3cc4c(cc3C2)OCO4)cc1 (stereo not drawn)
inactive: [1] -22.4% | [2] -26.1% | [3] -20.6% | [4] -2.3% | [5] 20.1% | [6] 4.9%
